The list is not random: actives were taken first. Their share in the collection is about 21%.
Cycloheximide cs: Cycloheximide Counterscreen for Small Molecule Inhibitors of Shiga Toxin; 300,000 compounds, 12% hits; cell reporter, cycloheximide protein synthesis inhibition counterscreen; AID 2314, 2010; max response, %; in the data active = max response mostly above about 13%, no sharp cut-off; inactive = mostly below about 14%; also: read at 38.3 µM for the half of the compounds with a filed dose
Shiga inhibitor: A qHTS for Small Molecule Inhibitors of Shiga Toxin; Vero cells, Shiga toxin protein synthesis inhibition reporter; inhibition, % at 38.7 µM; 290,000 compounds, 9.2% hits; AID 2315, 2010; in the data active = inhibition mostly above about 28%, no sharp cut-off; inactive = mostly below about 43%
Pf growth 96h: Primary qHTS for delayed death inhibitors of the malarial parasite plastid, 96 hour incubation | Potency, µM (series often up to 28.7 µM), usual class: inhibitors | AID 504834, 2011 | P. falciparum luciferase reporter growth, 96 h | 320,000 compounds, 6.9% hits
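96 h incubation, 37 C, 5% CO2, of luciferase-reporter P. falciparum-infected RBCs (2% hematocrit, 0.05% parasitemia final) with test compounds; endpoint luminescence.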
Pf growth 48h: Primary qHTS for delayed death inhibitors of the malarial parasite plastid, 48 hour incubation. P. falciparum luciferase growth in erythrocytes, 48 h. Potency, µM (top dose mostly 28.7 µM), hits mostly inhibitors. 310,000 compounds, 5.9% hits
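First compound was added to culture medium, then infected red cells at 0.1% parasitemia and 2% hematocrit (final). After incubation at 37 C under 5% CO2, luciferase detection reagent was dispensed and light output recorded.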
SARS PLP yeast: qHTS of Yeast-based Assay for SARS-CoV PLP; S. cerevisiae expressing SARS-CoV PLpro, growth rescue; Potency, µM (top dose mostly 32.9 µM), actives largely listed as activators; 330,000 compounds, 0.19% hits; AID 485353, 2010; calls by dose curve; also: nearly all actives have a fitted effect of over 55% in size
NS1 inh: qHTS Assay for Inhibitors of Influenza NS1 Protein Function. Potency, µM (highest dose often 46.1 µM). 270,000 compounds, 0.4% hits; calls by dose curve; also: actives are rising curves; nearly all actives have a fitted effect of over 50% in size
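Growth recovery, yeast-based: influenza A NS1 expressed in S. cerevisiae causes slow growth, and suppressors are detected by OD600. The parent strain without NS1 is used as positive control.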
Each line names hits and unclear results; the compound was inactive in the other large screens. Unless noted, calls follow the shape of the dose curve; as a rule, active = well fitted inhibition curve with a large enough effect; inconclusive = small, poorly fitted or top-dose-only effect, or another doubt; inactive = no such curve, though single readings can be large or run the other way.

CNc1nc(C)c(C(=O)OCc2ccccc2)s1	Cycloheximide cs 29.0, Shiga inhibitor 93.3
CC(C)N(Cc1nccn1C)C(=O)CC1C(=O)NCCN1Cc1ccc(F)c(F)c1 (stereo not drawn)	none
CCOC(=O)c1c(CN(CC)CC)oc2cc(Br)c(O)cc12	Pf growth 96h inconclusive (no result: Pf growth 48h)
O=C(Nc1cnn(Cc2ccc(F)cc2)c1)c1noc2c1CCCC2	Cycloheximide cs 45, Shiga inhibitor 152, Pf growth 96h inconclusive (no result: NS1 inh)
NC(N)=NCCC[C@H](N)C(=O)N1CCC[C@H]1C(=O)N1CCC[C@H]1C(=O)NCC(=O)N[C@@H](Cc1ccccc1)C(=O)N[C@@H](CO)C(=O)N1CCC[C@H]1C(=O)N[C@@H](Cc1ccccc1)C(=O)O	none (no result: Pf growth 96h, Pf growth 48h, SARS PLP yeast, NS1 inh)
CCCCn1c(=N)n(CCOc2ccc(C)cc2)c2ccccc21	Pf growth 48h 7.4µM
CCc1nc(SCC(=O)Nc2nnc(CC)s2)c2c(=O)n(C)c(=O)n(C)c2n1	none
Clc1ccc(Cn2ccc(C3CC3)n2)cc1	Cycloheximide cs 31.2, Shiga inhibitor 65.9
Cc1nc(C)c(Cc2ccccc2Cl)c(=O)[nH]1	none
CC1CCCCN1C(=O)CSc1nc2ccsc2c(=O)n1Cc1ccccn1 (stereo not drawn)	Shiga inhibitor 40, NS1 inh inconclusive
CCOc1cccc(-c2c(C(=O)N/N=C/c3cccnc3)nnn2-c2nonc2N)c1	Pf growth 96h inconclusive
FC(F)(F)c1cccc(NC(=S)NCCc2ccccn2)c1	Pf growth 96h inconclusive
N/C(=N\c1nc2c(c(=O)[nH]1)CCC2)Nc1ccccc1	none
O=C(NCCCCNC(=O)c1ccccc1Cl)c1ccccc1Cl	none
COC(=O)c1ccc(NC(=O)CS(=O)(=O)c2ccccc2)cc1	Cycloheximide cs 11, SARS PLP yeast inconclusive
CC(C)(C)OC(=O)NC(Cc1ccccc1)C(O)c1ccco1 (stereo not drawn)	none (no result: Pf growth 96h, Pf growth 48h, SARS PLP yeast, NS1 inh)
CCCCn1c(NC(=O)c2ccccc2)nc2ccccc21	Pf growth 96h 4.65µM, Pf growth 48h inconclusive
CC1=NN(C(C#N)c2c(C)nn(Cc3ccccc3)c2C)C(C)(C)C1 (stereo not drawn)	none
O=S(=O)(c1ccc(-c2csc(-c3cccnc3)n2)cc1)N1CCOCC1	Pf growth 48h inconclusive (no result: NS1 inh)
Clc1ccc(C2=C3CCCCn4c(-c5ccccc5)c[n+](c43)C2)cc1	Pf growth 96h inconclusive, Pf growth 48h 10µM, NS1 inh inconclusive
CCOC(=O)c1c(-c2ccc(OC)cc2)csc1NC(=O)CSc1ccccc1	Pf growth 96h 13µM (no result: Pf growth 48h)
O=C(NN1C(=O)c2ccccc2NC1c1ccccn1)c1ccccc1 (stereo not drawn)	Cycloheximide cs 13, Shiga inhibitor 24, Pf growth 96h inconclusive
CCN1C(=O)S/C(=C/c2ccc(Sc3nc4ccccc4[nH]3)o2)C1=O	Pf growth 96h 9.3µM
CC(=O)/C(C#N)=C1\NC(=O)C(Cc2ccc(C)c(Cl)c2)S1 (stereo not drawn)	Cycloheximide cs 16
CC1CC(C)CN(S(=O)(=O)c2cccc3nsnc23)C1 (stereo not drawn)	none
O=C(c1nc2ccccc2s1)N1CCSCC1	Cycloheximide cs 29, Shiga inhibitor 135 (no result: Pf growth 96h)
CCOC(=O)N1CCC(NCc2c(C(=O)N(C)Cc3ccccc3)nc3ccccn23)CC1	Pf growth 96h inconclusive, Pf growth 48h inconclusive
Cc1ccc2nc(-c3cccnc3)oc2c1	Cycloheximide cs 47, Shiga inhibitor 131 (no result: Pf growth 96h)
Clc1ccc(Nc2nc3cccnc3s2)cc1	Cycloheximide cs 30.2, Shiga inhibitor 89.8
CCCOc1ccc(-c2csc(N)n2)cc1[N+](=O)[O-]	Cycloheximide cs 45.0, Shiga inhibitor active
COc1ccc(-c2coc3cc(O)c(OC)cc3c2=O)cc1	none (no result: Cycloheximide cs, Shiga inhibitor, NS1 inh)
COc1ccc(CN2CCNC(=O)C2CC(=O)N(C)Cc2ccon2)c(F)c1 (stereo not drawn)	none
CC(=O)CCS(=O)(=O)c1ccc(Oc2ccc(S(=O)(=O)CCC(C)=O)cc2)cc1	Cycloheximide cs 17, Shiga inhibitor 23, Pf growth 96h inconclusive
Cc1ccccc1Nc1nc(N)nc(COC(=O)CCS(=O)(=O)c2ccccc2)n1	Pf growth 48h inconclusive
O=[N+]([O-])c1cccc2c(S(=O)(=O)N3CCOCC3)cccc12	Pf growth 96h inconclusive
CC1CCc2c(sc(NC(=O)c3cccn3C)c2C(N)=O)C1 (stereo not drawn)	none (no result: Cycloheximide cs, Shiga inhibitor, Pf growth 96h, Pf growth 48h, NS1 inh)
O=C(NCC(=O)N(c1ccccc1)C(C(=O)NC1CCCCC1)c1cccnc1)c1ccco1 (stereo not drawn)	Pf growth 96h inconclusive
